# Reference: PubChem BioAssay (NCI)
# Compounds without any hit were thinned out: in the full panel of roughly 79,000, 15% have a hit. Unmarked numbers belong to inactive results. The source made the active and inactive calls. Rule as the data show it: active = growth inhibition above about 70%; inactive = the rest.
# Legend:
# [1] = NCI Yeast Anticancer Drug Screen. Data for the rad50 strain (AID 155);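 also: 0% = growth of vehicle-only cultures of the same strain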; settings: S. cerevisiae rad50 strain growth inhibition, stronger effect = higher value
# In short: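 Compounds were tested on a yeast strain with an engineered DNA damage repair alteration; the reported value is growth inhibition normalised to vehicle treatment.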
# [2] = NCI Yeast Anticancer Drug Screen. Data for the mec2-1 strain (AID 157); settings: S. cerevisiae mec2-1 strain, stronger effect = higher value
# In short: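 Vehicle-treated cultures served as reference for growth inhibition of compound-exposed mec2-1 yeast.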
# [3] = NCI Yeast Anticancer Drug Screen. Data for the sgs1 mgt1 strain (AID 161);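 also: 0% = growth of cultures given vehicle only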; settings: S. cerevisiae sgs1 mgt1 strain, stronger effect = higher value
# In short: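 Mutant yeast exposed to compound; growth scored against vehicle-only wells.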
# [4] = NCI Yeast Anticancer Drug Screen. Data for the cln2 rad14 strain (AID 165);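 also: 0% = growth equal to vehicle treated cultures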; settings: S. cerevisiae cln2 rad14 strain, stronger effect = higher value
# In short: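 Each compound was tested on cln2 rad14 yeast. Inhibition of growth was calculated against vehicle-exposed controls.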
# [5] = NCI Yeast Anticancer Drug Screen. Data for the bub3 strain (AID 167); settings: S. cerevisiae bub3 mutant strain, stronger effect = higher value
# In short: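 Growth of a checkpoint-deficient yeast mutant is measured after compound exposure. Values represent inhibition relative to vehicle.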
# [6] = NCI Yeast Anticancer Drug Screen. Data for the mlh1 rad18 strain (AID 175); settings: S. cerevisiae mlh1 rad18 strain growth inhibition, stronger effect = higher value
# In short: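 Vehicle-treated cultures served as the reference for growth inhibition in a yeast strain carrying DNA damage repair alterations exposed to each compound.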
# [7] = at 5.0 µM (retest, dose inferred, filed as 0.5)
# [8] = at 50.0 µM (retest, dose inferred, filed as 5.0)
SMILES,"growth inhibition [1, 7]","growth inhibition [1, 8]",growth inhibition ([1]; at 50.0 µM),"growth inhibition [2, 7]","growth inhibition [2, 8]",growth inhibition ([2]; at 50.0 µM),"growth inhibition [3, 7]","growth inhibition [3, 8]",growth inhibition ([3]; at 50.0 µM),"growth inhibition [4, 7]","growth inhibition [4, 8]",growth inhibition ([4]; at 50.0 µM),"growth inhibition [5, 7]","growth inhibition [5, 8]",growth inhibition ([5]; at 50.0 µM),"growth inhibition [6, 7]","growth inhibition [6, 8]",growth inhibition ([6]; at 50.0 µM)
CCOP(=S)(OCC)SSSP(=S)(OCC)OCC,6%,71% (active),1.6%,5%,62%,57.8%,7%,78% (active),15.7%,5%,20%,65.8%,2%,84% (active),70% (active),4%,49%,33.9%
O=[N+]([O-])/C=C\C(Cl)(Cl)Cl,74% (active),99% (active),91.7% (active),72% (active),99% (active),92.7% (active),73% (active),99% (active),92.2% (active),82% (active),99% (active),91.5% (active),92% (active),99% (active),90.5% (active),74% (active),99% (active),91.3% (active)
CC(=O)O[C@@H]1[C@@H](O)[C@H]2O[C@@H]3C=C(C)C(=O)[C@@H](O)[C@]3(CO)[C@]1(C)[C@]21CO1,14%,85% (active),48.7%,22%,93% (active),20.1%,13%,90% (active),62.4%,33%,92% (active),23.5%,8%,90% (active),85% (active),18%,95% (active),83.3% (active)
CCOC(=O)C1C(O)=C(P(=O)(C2=C(O)C(C(=O)OCC)C(c3ccc(OC(C)=O)cc3)C(C(=O)O)C2=O)N(CCCl)CCCl)C(=O)C(C(=O)O)C1c1ccc(OC(C)=O)cc1 (configuration not stated),16%,86% (active),45.6%,1%,85% (active),71.8% (active),11%,95% (active),52%,-5%,73% (active),66.2%,-4%,90% (active),54.4%,20%,92% (active),61.2%
O=[As](O)(O)c1ccc(Cc2ccc([As](=O)(O)O)cc2)cc1,82% (active),100% (active),99.2% (active),62%,100% (active),99.5% (active),26%,99% (active),99% (active),59%,99% (active),98.5% (active),66%,100% (active),99.1% (active),78% (active),99% (active),99.2% (active)
CC[CH2][Pb]([CH2]CC)([CH2]CC)[O]C(C)=O,54%,79% (active),91% (active),50%,75% (active),92.7% (active),100% (active),100% (active),93.8% (active),73% (active),100% (active),91.3% (active),99% (active),100% (active),90.6% (active),49%,67%,91.3% (active)
C[Se]C([Se]C)=C([Se]C)[Se]C,9%,95% (active),29.5%,3%,91% (active),99% (active),-1%,99% (active),52%,2%,59%,45.2%,5%,92% (active),-0.4%,1%,94% (active),85.3% (active)
COc1ccccc1/C=C/[N+](=O)[O-],90% (active),98% (active),99.6% (active),65%,99% (active),99.7% (active),87% (active),99% (active),99.2% (active),62%,99% (active),99.3% (active),74% (active),98% (active),99.2% (active),96% (active),99% (active),99% (active)
[Cl][Sn]([CH2]c1ccccc1)([CH2]c1ccccc1)[CH2]c1ccccc1,99% (active),98% (active),99% (active),100% (active),99% (active),99.2% (active),100% (active),99% (active),99.3% (active),99% (active),98% (active),98.7% (active),99% (active),99% (active),98.5% (active),99% (active),99% (active),99% (active)
